Our source for the Potency and outcome values is PubChem BioAssay (Tox21).

Values without a mark were called inactive. Results filed as inconclusive are left out. The source made the active and inactive calls. Unless noted, the call rests on the fitted dose curve; in most records, active means well fitted curve in the direction sought with a large enough effect in the repeat runs; inconclusive means weak or mixed curves; inactive means no such curve, though single readings can be large; an effect the other way counts as inactive or inconclusive.

A short description of test [1]: qHTS assay for small molecules that induce genotoxicity in human embryonic kidney cells expressing luciferase-tagged ATAD5 (AID 651632). Further: nearly all actives have a fitted effect of over 15% in size. Put shortly: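 HEK293T cells carrying a luciferase reporter tagged to ATAD5 were exposed to compound or DMSO vehicle for 16 hr at 37C, 5% CO2. Amplite was added, and after 30 min at room temperature luciferase activity was read as a marker of ATAD5 induction.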

The nature of test [2]: qHTS assay for small molecule agonists of the p53 signaling pathway - cell viability (AID 651633; calls by dose curve;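 further: p53RE-bla HCT reporter cells with a stable beta-lactamase p53 reporter; series mostly up to about 83 µM; nearly all actives have a fitted effect of over 30% in size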). The essentials:
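p53RE-bla cells, seeded at 4,000 per well and rested 5 h at 37 C/5% CO2, received compounds in DMSO for 16 h at 37 C. CellTiter-Glo was then added, and luminescence was read after 30 min at room temperature to gauge cytotoxicity.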
(In qHTS, concentration-response curves come from the screen itself.)

A short description of test [3]: qHTS assay for small molecules that induce genotoxicity in human embryonic kidney cells expressing luciferase-tagged ATAD5 - cell viability (AID 651634; calls by dose curve; further: nearly all actives have a fitted effect of over 25% in size). The essentials: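 HEK293T cells expressing luciferase-tagged ATAD5 were exposed to compound or DMSO for 15.5 hr at 37C, 5% CO2. Viability was then read as live-cell protease activity by CellTiter-Fluor fluorescence after 30 min at 37C.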

Test [4] can be described thus: qHTS assay for small molecule disruptors of the mitochondrial membrane potential - cell viability (AID 720634; calls by dose curve;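 further: human HepG2 liver cancer cells; series mostly up to about 83 µM; nearly all actives have a fitted effect of over 20% in size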). The essentials: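 HepG2 cells seeded overnight at 37 C, then exposed to compound or DMSO for 1 hr at 37 C, 5% CO2. m-MPI dye added, then CellTiter-Glo for 30 min at room temperature; viability read as ATP luminescence.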
A short description of test [5]: qHTS assay for small molecule disruptors of the mitochondrial membrane potential (AID 720635). Further: potency means the concentration at half of the fitted maximal effect. The essentials:
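HepG2 cells (2,000/well) attached overnight at 37C, then took compound for 1 hr at 37C, 5% CO2. Mito-MPS dye was added for 30 min; fluorescence was read at 490/535 nm (monomers) and 540/590 nm (aggregates).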

Test [6] in a line: qHTS assay to test for compound auto fluorescence at 590 nm (red) in HepG2 cells (AID 720674). The essentials: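 Compound auto-fluorescence is scored relative to Rose Bengal sodium, measured at 540/590 nm in live HepG2 cultures after 1 hr compound contact (37 C, 5% CO2).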
Test [7] is described as follows: qHTS assay to test for compound auto fluorescence at 535 nm (green) in HepG2 cells (AID 720675).
Test [8] in a line: qHTS assay to test for compound auto fluorescence at 460 nm (blue) in HEK293 cells (AID 720678). The essentials:
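HEK293 cells (2,000 per well, medium with 10% dialyzed FBS) attached for 4-5 hr at 37C, then received compound and stood overnight at 37C, 5% CO2. Blue fluorescence was read at Ex/Em 405/460 nm and expressed relative to triamterene.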

The nature of test [9]: qHTS assay to test for compound auto fluorescence at 590 nm (red) in HEK293 cells (AID 720679). The essentials:
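HEK293 cells (2,000/well, medium with 10% dialyzed FBS) attached for 4-5 hr at 37C, received 23 nL compound and were incubated overnight at 37C, 5% CO2. Red fluorescence was then read at 540/590nm Ex/Em, referenced to Rose Bengal sodium.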

Test [10] in a line: qHTS assay to test for compound auto fluorescence at 535 nm (green) in HEK293 cells (AID 720680).
Test [11] can be described thus: qHTS assay to test for compound auto fluorescence at 460 nm (blue) in HEK293 cell free culture (AID 720681). The essentials:
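Test compounds were pinned into cell-free culture medium (DMEM with 10% FBS) and fluorescence was read directly at Ex/Em 405/460 nm. Signals were expressed as fluorescence equivalents of triamterene, with DMSO vehicle as control.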

The nature of test [12]: qHTS assay to test for compound auto fluorescence at 535 nm (green) in HEK293 cell free culture (AID 720682). Put shortly:
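Green-label autofluorescence (485 nm excitation, 535 nm emission) measured on compound added to cell-free culture medium (DMEM, 10% FBS). Output is expressed relative to fluorescein.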

A short description of test [13]: qHTS assay to test for compound auto fluorescence at 590 nm (red) in HepG2 cell free culture (AID 720684). Put shortly: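 Measured in medium alone (MEM containing 10% FBS) following pintool addition of compound; emission at 590 nm with 540 nm excitation, referenced to Rose Bengal sodium.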
Test [14] can be described thus: qHTS assay to test for compound auto fluorescence at 460 nm (blue) in HepG2 cell free culture (AID 720685). Put shortly:
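Compound (23 nL) or DMSO pinned into cell-free MEM with 10% FBS; blue fluorescence read at 405/460 nm excitation/emission, expressed as auto-fluorescence equivalency to triamterene.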

The nature of test [15]: qHTS assay to test for compound auto fluorescence at 535 nm (green) in HepG2 cell free culture (AID 720686).
Test [16] can be described thus: qHTS assay to test for compound auto fluorescence at 460 nm (blue) in HepG2 cells (AID 720687). The essentials:
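Cells (2,000/well in MEM with 10% FBS) attached overnight at 37 C, then were exposed to compound or DMSO for 1 hr at 37 C, 5% CO2. Fluorescence read at Ex/Em 405/460 nm, expressed as triamterene-equivalent signal.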

Test [17] concerns the target Glucocorticoid receptor (Homo sapiens) (UniProt P04150). Nature of the test: qHTS assay to identify small molecule agonists of the glucocorticoid receptor (GR) signaling pathway (AID 720691; active means well fitted activation curve with a large enough effect in the signal ratio in the repeat runs, not every such curve was filed as active; the % refers to the signal ratio; further: potency means the concentration at half of the fitted maximal effect). Put shortly: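 GR-bla HeLa cells (beta-lactamase reporter under glucocorticoid response element) were plated 4 h at 37 C/5% CO2, given compounds in DMSO, and incubated 18 h at 37 C. LiveBLAzer B/G FRET substrate was added for 2 h at room temperature, then fluorescence intensity read.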

Test [18] can be described thus: qHTS assay to test for compound auto fluorescence at 590 nm (red) in HEK293 cell free culture (AID 720683). Put shortly: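 Tox21 10K library compounds were pinned into cell-free DMEM with 10% FBS and fluorescence was read at excitation 540 nm. Activity is expressed as Rose Bengal sodium equivalency.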
A short description of test [19]: qHTS assay for small molecule agonists of the p53 signaling pathway (AID 651631; calls by dose curve; further: nearly all actives have a fitted effect of over 15% in size). The essentials: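 HCT-116 cells carrying a beta-lactamase reporter under p53 response elements were dosed with compound for 16 h at 37 °C. LiveBLAzer B/G FRET substrate was then added for 2 h at room temperature, and fluorescence intensity was read to detect pathway agonism.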
In test [20] the target is Glucocorticoid receptor (Homo sapiens) (UniProt P04150). Put plainly: qHTS assay to identify small molecule antagonists of the glucocorticoid receptor (GR) signaling pathway (AID 720692; active means well fitted inhibition curve with a large enough effect in the signal ratio in the repeat runs, not every such curve was filed as active; the % refers to the signal ratio). Put shortly: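 GR-bla HeLa cells (beta-lactamase reporter under glucocorticoid response element) were pre-plated 4 h at 37 C, treated with compounds plus 5 nM dexamethasone (final) for 18 h, then read by LiveBLAzer B/G FRET fluorescence after 2 h.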
Glucocorticoid receptor (Homo sapiens), sequence (P04150 whole entry, looked up): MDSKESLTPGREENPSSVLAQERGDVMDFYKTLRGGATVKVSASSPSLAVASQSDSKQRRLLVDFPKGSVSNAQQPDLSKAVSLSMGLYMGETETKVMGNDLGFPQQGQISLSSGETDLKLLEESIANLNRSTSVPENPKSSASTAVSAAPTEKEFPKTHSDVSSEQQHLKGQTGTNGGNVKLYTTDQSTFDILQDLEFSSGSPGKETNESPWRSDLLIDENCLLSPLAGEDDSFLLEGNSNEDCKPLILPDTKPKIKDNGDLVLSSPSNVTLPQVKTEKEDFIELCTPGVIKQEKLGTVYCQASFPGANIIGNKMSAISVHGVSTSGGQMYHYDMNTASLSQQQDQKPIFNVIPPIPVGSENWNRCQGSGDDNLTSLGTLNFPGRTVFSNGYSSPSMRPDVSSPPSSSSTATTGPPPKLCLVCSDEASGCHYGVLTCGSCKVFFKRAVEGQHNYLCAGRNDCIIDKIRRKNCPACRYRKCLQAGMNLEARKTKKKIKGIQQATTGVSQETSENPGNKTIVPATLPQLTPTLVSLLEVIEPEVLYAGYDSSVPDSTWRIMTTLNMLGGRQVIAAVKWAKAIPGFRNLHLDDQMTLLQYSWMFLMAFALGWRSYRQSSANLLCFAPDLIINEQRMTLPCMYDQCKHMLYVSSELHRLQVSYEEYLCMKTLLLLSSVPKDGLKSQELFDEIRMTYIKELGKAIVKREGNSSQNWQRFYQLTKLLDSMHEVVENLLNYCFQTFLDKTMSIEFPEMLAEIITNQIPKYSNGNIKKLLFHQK

Take `CCCC(=O)O[C@]1(C(=O)COC(=O)CC)CC[C@H]2[C@@H]3CCC4=CC(=O)CC[C@]4(C)[C@H]3[C@@H](O)C[C@@]21C`: the Potency entry in test [1], in [2], in test [3], in [4], in test [5] and in test [8] was “inactive” each time. Moreover, the Potency result in test [11], in [14] and in test [16] was “inactive” in each case. The compound was classed as inactive in [6], in test [7], in test [9], in test [10], in [12] and in [13]. The result in test [15] was inactive. In addition, in test [17], the Potency was 0.301 µM (active).

For the compound `NC(=O)Nc1ccc(Cl)cc1`, the Potency entry in test [1], in test [2], in test [3], in test [4], in test [5] and in test [8] was “inactive” throughout. Moreover, the Potency entry in [11], in [14] and in [16] was “inactive” throughout. The result in test [6], in [7], in [9], in test [10], in [12] and in test [18] was inactive. In addition, the compound was called inactive in test [13] and in [15].

As to `Cc1cc(O)c2c(O)c3c(O)cccc3cc2c1`, the Potency entry in test [19], in [1], in test [3], in test [8], in test [11] and in [14] was “inactive” each time. Also, the Potency entry in [16] and in test [17] was “inactive” throughout. Also, the Potency in test [5] is 18.8 µM (active). Moreover, the call in test [6], in test [7], in [9], in test [10], in test [12] and in test [18] was inactive. For the same compound, the outcome in test [13] and in [15] was inactive.

For the compound `C=CC(C)(O)CCCC(C)CCCC(C)CCCC(C)C` (centres undefined), the Potency result in [19], in [1], in test [3], in test [4], in test [8] and in test [11] was “inactive” throughout. The Potency entry in test [14], in [16], in [17] and in test [20] was “inactive” in each case. Also, the result in [6], in [7], in test [10], in test [12], in test [18] and in test [13] was inactive. Besides, the compound was classed as inactive in test [15].

On to `CN(C)C(=O)Nc1ccc(Oc2ccc(Cl)cc2)cc1`, for which the Potency result in test [1], in test [2], in test [3], in test [4], in test [8] and in test [11] was “inactive” throughout. Besides, the Potency result in test [14] and in test [16] was “inactive” in each case. Also, the Potency in [5] was 6.11 µM (active). For the same compound, the compound was classed as inactive in test [6], in [7], in [9], in test [10], in test [12] and in test [18]. For the same compound, the result in test [13] and in [15] was inactive.

Take `Cc1nc2ccccn2c(=O)c1CCN1CCC(C(=O)c2ccc(F)cc2)CC1`: the Potency result in test [19], in test [1], in [3], in test [4], in test [8] and in test [11] was “inactive” each time. The Potency entry in test [14], in [16] and in test [17] was “inactive” in each case. Besides, the compound was classed as inactive in test [6], in test [7], in test [9], in test [10], in test [12] and in test [18]. The call in [13] and in [15] was inactive.

On to `CCCCC(=O)O[C@]1(C(=O)CO)[C@@H](C)C[C@H]2[C@@H]3CCC4=CC(=O)C=C[C@]4(C)[C@@]3(F)[C@@H](O)C[C@@]21C`, for which the Potency entry in test [19], in test [1], in [3], in test [8], in test [11] and in test [14] was “inactive” each time. For the same compound, the Potency entry in [16] was “inactive”. Also, the Potency in test [5] was 19.3 µM (active); in test [17], 0.0019 µM (active). For the same compound, the outcome in test [6], in [7], in test [9], in test [10], in test [12] and in [18] was inactive. The call in test [13] and in test [15] was inactive.
